The source made the active and inactive calls.
Tests used:
[1] = test system: Plasmodium falciparum Sir2 (PF13_0152, Sir2A); test: Plasmodium falciparum Sir2A binding compounds – biochemical, small-molecule microarray, 635 nm fluorescence, primary screen (AID 1098); settings: fluorescence 635 nm, higher = more signal;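 also: score merges spot fluorescence intensity with its signal-to-noise ratio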
[2] = probe aDKK1 binding to arrayed compounds – biochemical, biotinylated probe, 635/667 nm fluorescence, primary screen (AID 1099); settings: small-molecule microarray, higher = more signal;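 also: score merges 667nm spot fluorescence with signal to noise across triplicate slides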
[3] = probe aCHRDL2 binding to arrayed compounds – biochemical, biotinylated probe, 635/667 nm fluorescence, primary screen (AID 1100); settings: small-molecule microarray, higher = more signal
[4] = change in splice reporter luminescence, either direction, cell-based, HEK293, spliceosome inhibition project, primary screen (AID 1101); settings: HEK293 splicing luciferase reporter, 24 h, higher = more signal, called active from +8 up or from −8 down;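 also: HEK293 cells carrying a splicing-competent luciferase reporter gene; test concentration not given here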
[5] = target: Fibroblast growth factor 10 (Homo sapiens) (UniProt O15520); test: compounds binding fibroblast growth factor 10 – biochemical, small-molecule microarray, 635 nm fluorescence, primary screen (AID 1102); settings: FGF10 binding, fluorescence 635 nm, higher = more signal
[6] = test system: glycogen synthase kinase-3 (GSK3A per assay name; protocol says GSK3B); test: compounds binding glycogen synthase kinase-3 – biochemical, small-molecule microarray, 635 nm fluorescence, GSK3A, primary screen (AID 1103); settings: fluorescence 635 nm, higher = more signal; also: the record names both GSK3A and GSK3B
[7] = target: Epidermal growth factor receptor (Homo sapiens) (UniProt P00533); test: compounds binding epidermal growth factor receptor – biochemical, small-molecule microarray, 635 nm fluorescence, primary screen (AID 1104); settings: EGFR binding, higher = more signal;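 also: score merges 667 nm emission intensity with spot signal to noise over triplicate slides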
[8] = target: Follistatin-related protein 3 (Homo sapiens) (UniProt O95633); test: compounds binding follistatin-related protein 3 – biochemical, small-molecule microarray, 635 nm fluorescence, primary screen (AID 1105); settings: FSTL3 binding, higher = more signal;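 also: score merges emission near 667 nm and signal to noise per printed spot across three slides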
[9] = target: Dickkopf-related protein 1 (Homo sapiens) (UniProt O94907); test: small molecules binding DKK1 protein – biochemical, small-molecule microarray, 635 nm fluorescence scan, primary screen (AID 1106); settings: higher = more signal;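 also: score merges emission near 667 nm with signal to noise over three replicate slides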
[10] = test system: Inhibin beta A chain (activin A); test: small molecules binding activin A – biochemical, small-molecule microarray, 635 nm fluorescence scan, primary screen (AID 1107); settings: INHBA, higher = more signal;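 also: mouse activin A protein probed at 4.33 µg/mL on printed slides; score merges bound-protein fluorescence near 667 nm with spot signal-to-noise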
[11] = test system: Human papillomavirus type 1a protein E7 (residues 44-93); test: small molecules binding HPV E7 44-93 – biochemical, small-molecule microarray, residues 44-93, 635 nm fluorescence, primary screen (AID 1108); settings: fluorescence 635 nm, higher = more signal;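 also: E7 fragment applied at 1 µg/mL in TBST for 1 h at 4 C; score combines spot fluorescence with its signal to noise ratio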
[12] = hepatitis C replication reporter changes, two-sided – Huh7 cells, luciferase reporter, HCV replication inhibitor project, primary screen (AID 1109); settings: Huh7 HCV replicon luciferase reporter, 48 h; higher = more signal;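 also: huh7 hepatoma cells harbouring a luciferase neomycin HCV replicon reporter; luciferase luminescence as measure of HCV replicon replication; test concentration not given here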
[13] = target: Left-right determination factor 2 (Homo sapiens) (UniProt O00292); test: small molecules binding LEFTY2 protein – biochemical, small-molecule microarray, 635 nm fluorescence scan, primary screen (AID 1110); settings: higher = more signal
[14] = target: Calmodulin-1 (Homo sapiens) (UniProt P0DP23); test: small molecules binding calmodulin-1 with EGTA – biochemical, small-molecule microarray, Cy5-labelled CALM1, profiling panel (AID 1111); settings: Cy5-CALM1 binding fluorescence, higher = more signal;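 also: labelled calmodulin applied in Tris saline Tween buffer holding calcium plus EGTA and DTT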
[15] = target: Calmodulin-1 (Homo sapiens) (UniProt P0DP23); test: small molecules binding Ca-loaded calmodulin-1 – biochemical, small-molecule microarray, Cy5-labelled CALM1, plus calcium, artefact control for SMM control-protein annotation, profiling panel (AID 1112); settings: Cy5-CALM1 binding fluorescence, higher = more signal;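 also: score merges spot fluorescence with signal to noise from triplicate slides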
[16] = probe aWnt5a binding to arrayed compounds – biochemical, biotinylated probe, 635/667 nm fluorescence, primary screen (AID 1113); settings: small-molecule microarray, higher = more signal;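 also: score merges 667 nm fluorescence intensity with signal-to-noise per printed feature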
[17] = probe aShh binding to arrayed compounds – biochemical, biotinylated probe, 635/667 nm fluorescence, primary screen (AID 1114); settings: small-molecule microarray, higher = more signal;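 also: probe is biotin-labelled aShh protein from a stem cell growth factor screen; measures binding of labelled protein to compounds printed on the slide; score merges feature fluorescence at 667 nm with signal-to-noise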
[18] = probe aNog binding to arrayed compounds – biochemical, biotinylated probe, 635/667 nm fluorescence, primary screen (AID 1115); settings: small-molecule microarray, higher = more signal;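 also: probe is biotinylated aNog protein used at 0.15 µg/mL for 1 h at 4 C; z-score combines 667 nm fluorescence of each spot with its signal to noise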
[19] = target: Torsin-1A-interacting protein 1 (Homo sapiens) (UniProt Q5JTV8); test: compound microarray binding of lysate hLAP1 – cell lysate, small-molecule microarray, COS7 lysate, 635/667 nm fluorescence, primary screen (AID 1116); settings: 635 nm fluorescence, higher = more signal
[20] = target: Alpha-bungarotoxin (Bungarus multicinctus) (UniProt P60615); test: compounds binding labelled alpha-BTX control protein – biochemical, small-molecule microarray, Alexa647 label, 635/667 nm fluorescence, artefact control for SMM control protein annotation, profiling panel (AID 1117); settings: alpha-BTX-A647 binding fluorescence, higher = more signal
Alpha-bungarotoxin (Bungarus multicinctus), sequence (P60615 whole entry, looked up): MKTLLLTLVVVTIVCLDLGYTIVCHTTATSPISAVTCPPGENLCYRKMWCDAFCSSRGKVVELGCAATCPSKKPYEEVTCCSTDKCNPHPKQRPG

Fibroblast growth factor 10 (Homo sapiens), sequence (O15520 whole entry, looked up): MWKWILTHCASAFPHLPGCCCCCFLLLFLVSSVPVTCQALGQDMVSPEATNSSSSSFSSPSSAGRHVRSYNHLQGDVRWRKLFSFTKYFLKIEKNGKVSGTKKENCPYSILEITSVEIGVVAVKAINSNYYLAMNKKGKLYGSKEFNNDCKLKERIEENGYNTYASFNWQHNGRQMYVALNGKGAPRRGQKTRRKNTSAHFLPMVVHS
Dickkopf-related protein 1 (Homo sapiens), sequence (O94907 whole entry, looked up): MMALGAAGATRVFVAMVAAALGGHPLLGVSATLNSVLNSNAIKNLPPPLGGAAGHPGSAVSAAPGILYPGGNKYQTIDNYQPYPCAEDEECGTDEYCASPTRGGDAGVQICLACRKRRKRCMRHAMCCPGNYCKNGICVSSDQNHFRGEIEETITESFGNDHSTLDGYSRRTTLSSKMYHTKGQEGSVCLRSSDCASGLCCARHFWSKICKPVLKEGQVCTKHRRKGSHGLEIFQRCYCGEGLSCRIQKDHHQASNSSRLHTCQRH
Epidermal growth factor receptor (Homo sapiens), sequence (P00533 whole entry, looked up): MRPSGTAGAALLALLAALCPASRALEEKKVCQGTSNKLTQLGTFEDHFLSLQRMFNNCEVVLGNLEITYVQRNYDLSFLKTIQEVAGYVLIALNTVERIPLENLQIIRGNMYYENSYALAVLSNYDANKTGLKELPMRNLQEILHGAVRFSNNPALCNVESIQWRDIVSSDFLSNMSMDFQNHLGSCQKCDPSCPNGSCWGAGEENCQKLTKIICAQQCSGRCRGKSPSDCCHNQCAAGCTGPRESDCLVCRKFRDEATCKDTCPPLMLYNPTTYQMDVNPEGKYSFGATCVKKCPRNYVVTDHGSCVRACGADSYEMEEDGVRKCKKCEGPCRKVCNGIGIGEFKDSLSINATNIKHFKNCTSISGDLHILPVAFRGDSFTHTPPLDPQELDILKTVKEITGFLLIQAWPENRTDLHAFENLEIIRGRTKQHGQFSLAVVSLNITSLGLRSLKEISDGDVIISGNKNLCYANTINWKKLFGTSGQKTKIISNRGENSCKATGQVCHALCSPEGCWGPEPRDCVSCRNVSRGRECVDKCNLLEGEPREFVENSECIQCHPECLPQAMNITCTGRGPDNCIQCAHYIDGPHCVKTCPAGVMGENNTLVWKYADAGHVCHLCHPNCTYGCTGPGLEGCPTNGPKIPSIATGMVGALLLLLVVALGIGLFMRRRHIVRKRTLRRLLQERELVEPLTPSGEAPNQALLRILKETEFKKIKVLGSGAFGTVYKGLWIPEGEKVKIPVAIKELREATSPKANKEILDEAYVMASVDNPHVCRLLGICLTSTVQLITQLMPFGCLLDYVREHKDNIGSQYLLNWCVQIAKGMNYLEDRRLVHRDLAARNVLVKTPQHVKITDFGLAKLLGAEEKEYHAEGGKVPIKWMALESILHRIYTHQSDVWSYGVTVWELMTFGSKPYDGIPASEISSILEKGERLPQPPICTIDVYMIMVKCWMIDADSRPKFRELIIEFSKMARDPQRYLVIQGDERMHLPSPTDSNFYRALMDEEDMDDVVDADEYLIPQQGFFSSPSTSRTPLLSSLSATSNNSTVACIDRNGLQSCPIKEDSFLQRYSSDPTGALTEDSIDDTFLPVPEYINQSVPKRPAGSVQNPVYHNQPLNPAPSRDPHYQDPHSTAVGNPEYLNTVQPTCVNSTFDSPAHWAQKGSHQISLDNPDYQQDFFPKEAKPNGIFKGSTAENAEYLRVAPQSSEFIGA
Torsin-1A-interacting protein 1 (Homo sapiens), sequence (Q5JTV8 whole entry, looked up): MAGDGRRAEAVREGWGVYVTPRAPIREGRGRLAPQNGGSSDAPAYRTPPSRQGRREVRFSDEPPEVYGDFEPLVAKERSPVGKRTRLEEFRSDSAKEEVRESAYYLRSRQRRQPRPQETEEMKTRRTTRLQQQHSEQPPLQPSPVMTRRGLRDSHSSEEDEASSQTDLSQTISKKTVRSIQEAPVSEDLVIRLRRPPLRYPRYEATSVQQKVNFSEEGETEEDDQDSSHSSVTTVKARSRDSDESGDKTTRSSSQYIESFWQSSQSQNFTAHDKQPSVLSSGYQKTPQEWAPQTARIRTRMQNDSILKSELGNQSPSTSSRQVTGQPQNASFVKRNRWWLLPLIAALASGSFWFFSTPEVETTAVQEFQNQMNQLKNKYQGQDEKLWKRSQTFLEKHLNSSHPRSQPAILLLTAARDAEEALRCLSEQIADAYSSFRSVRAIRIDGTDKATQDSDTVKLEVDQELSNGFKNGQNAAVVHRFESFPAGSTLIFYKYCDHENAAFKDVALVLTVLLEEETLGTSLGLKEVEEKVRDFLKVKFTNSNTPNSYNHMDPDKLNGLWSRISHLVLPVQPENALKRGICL
Left-right determination factor 2 (Homo sapiens), sequence (O00292 whole entry, looked up): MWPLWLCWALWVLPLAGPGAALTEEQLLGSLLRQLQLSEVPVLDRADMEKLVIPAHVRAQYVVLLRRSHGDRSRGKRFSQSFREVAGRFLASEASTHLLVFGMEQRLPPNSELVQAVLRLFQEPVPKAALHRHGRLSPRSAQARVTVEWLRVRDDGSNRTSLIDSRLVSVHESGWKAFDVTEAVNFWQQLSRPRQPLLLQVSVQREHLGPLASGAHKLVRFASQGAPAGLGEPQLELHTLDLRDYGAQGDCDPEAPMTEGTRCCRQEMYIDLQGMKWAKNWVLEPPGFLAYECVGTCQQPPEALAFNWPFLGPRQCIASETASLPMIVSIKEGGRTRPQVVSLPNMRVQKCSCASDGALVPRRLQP
Follistatin-related protein 3 (Homo sapiens), sequence (O95633 whole entry, looked up): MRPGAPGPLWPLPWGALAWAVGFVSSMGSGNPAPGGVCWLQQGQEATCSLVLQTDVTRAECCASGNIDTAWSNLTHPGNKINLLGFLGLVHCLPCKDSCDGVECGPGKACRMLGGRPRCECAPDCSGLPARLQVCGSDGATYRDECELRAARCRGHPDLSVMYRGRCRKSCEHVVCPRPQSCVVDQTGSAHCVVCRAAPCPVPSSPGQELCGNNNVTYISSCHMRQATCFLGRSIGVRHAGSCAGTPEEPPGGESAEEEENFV

Structure (SMILES)	composite z-score [1]	composite z-score [2]	composite z-score [3]	z-score [4]	composite z-score [5]	composite z-score [6]	composite z-score [7]	composite z-score [8]	composite z-score [9]	composite z-score [10]	composite z-score [11]	z-score [12]	composite z-score [13]	composite z-score [14]	composite z-score [15]	composite z-score [16]	composite z-score [17]	composite z-score [18]	composite z-score [19]	composite z-score [20]
COc1ccc(OC[C@H]2Cc3c(-c4ccccc4)nc4c(c3CO2)CN(CCOc2ccccc2)CC4)cc1	1.07	0.521	-0.233	-1.47 (inactive)	0.883	0.94	0.487	1.03	0.85	0.726	1.22	-1.77	0.722	0.59	-0.243	-0.0399	0.0815	0.0637	0.423	1.13
CCCNC(=O)[C@@H]1c2ccccc2C(=O)N(Cc2ccccc2Cl)[C@H]1c1ccc(CO)cc1	1.67	0.989	0.846	-0.493 (inactive)	0.619	1.28	0.192	1.34	0.649	0.341	1.22	-0.656	0.531	0.936	0.375	-0.0203	-0.0769	0.546	0.598	0.726
NC(=O)NCC#Cc1ccc2c(c1)[C@]1(C(=O)N2)[C@H](c2ccc(O)cc2)N2[C@H](c3ccccc3)[C@H](c3ccccc3)OC(=O)[C@H]2[C@@H]1C(=O)N1CCCCCCC1	1.08	1.8	1.08	0.445 (inactive)	0.593	-0.018	0.356	1.28	0.408	1.4	1.19	-0.421	0.258	0.822	0.675	0.338	0.462	-0.623	2.42	1.34
CCCC[C@@H](O)C1=C(C)C[C@H]2C(=O)N(Cc3ccccc3)C(=O)[C@H]2[C@H]1CO	0.222	-0.407	-0.494	0.0445 (inactive)	0.264	-0.0254	0.464	0.449	0.524	0.899	-0.101	0.156	0.521	-0.349	-0.611	-0.0478	-0.0553	-0.158	0.503	-0.227
Cc1cc2c(nc1C)CCCN2CC(O)CN1CCN(C)CC1 (stereo not given)	0.478	0.859	0.337	0.154 (inactive)	0.721	0.132	0.752	0.79	1.02	-1.07	0.329	-0.162	0.625	-0.441	-0.482	0.212	0.116	-0.23	0.395	0.908
CC(C)(C)N1C(=O)[C@H]2[C@H]3[C@H](O)[C@H](O)CC(=NO[C@@H]4O[C@H](CO)[C@@H](O)[C@H](O)[C@H]4O)[C@@H]3CC[C@H]2C1=O	0.756	-0.393	-0.854	0.519 (inactive)	0.522	0.869	0.768	1.01	1.15	0.911	0.964	-0.105	0.761	-0.448	-1.36	-0.0115	0.111	-0.0144	0	1.28
